Measured values reported in PubChem BioAssay (Tox21).
Inconclusive results are not listed. Activity calls are given as the source filed them. Unless noted, the call rests on the fitted dose curve; in most records, active means well fitted curve in the direction sought with a large enough effect in the repeat runs; inconclusive means weak or mixed curves; inactive means no such curve, though single readings can be large; an effect the other way counts as inactive or inconclusive.

Columns and labels:
[1] = qHTS assay to identify small molecule agonists of the peroxisome proliferator-activated receptor delta (PPARd) signaling pathway - cell viability counter screen (AID 743211); further: nearly all actives have a fitted effect of over 55% in size
Procedure, shortened: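 Read-out: CellTiter-Glo luminescence, 30 min RT, measured in the same wells as the beta-lactamase reporter. Cells: GeneBLAzer PPAR delta UAS-bla HEK293H, 3000 cells/well, compound exposure 17 h at 37C.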

[2] = qHTS assay to identify small molecule antagonists of the peroxisome proliferator-activated receptor delta (PPARd) signaling pathway - cell viability counter screen (AID 743213); further: nearly all actives have a fitted effect of over 50% in size
Procedure, shortened: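 HEK293H cells with the PPARd UAS-bla reporter, co-treated 17 h at 37 C with compounds and L165041 (300 nM final), were lysed with CellTiter-Glo. Luminescence indicated viable cell content.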

[3] = target: Peroxisome proliferator-activated receptor delta (Homo sapiens) (UniProt Q03181); experiment: qHTS assay to identify small molecule antagonists of the peroxisome proliferator-activated receptor delta (PPARd) signaling pathway (AID 743215; active means well fitted inhibition curve with a large enough effect in the signal ratio in the repeat runs, not every such curve was filed as active; the % refers to the signal ratio;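 further: cells stimulated with agonist L165041 at 300 nM final during compound exposure; series mostly up to about 62 µM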)
Sequence of Peroxisome proliferator-activated receptor delta (Homo sapiens) (Q03181 whole entry, looked up): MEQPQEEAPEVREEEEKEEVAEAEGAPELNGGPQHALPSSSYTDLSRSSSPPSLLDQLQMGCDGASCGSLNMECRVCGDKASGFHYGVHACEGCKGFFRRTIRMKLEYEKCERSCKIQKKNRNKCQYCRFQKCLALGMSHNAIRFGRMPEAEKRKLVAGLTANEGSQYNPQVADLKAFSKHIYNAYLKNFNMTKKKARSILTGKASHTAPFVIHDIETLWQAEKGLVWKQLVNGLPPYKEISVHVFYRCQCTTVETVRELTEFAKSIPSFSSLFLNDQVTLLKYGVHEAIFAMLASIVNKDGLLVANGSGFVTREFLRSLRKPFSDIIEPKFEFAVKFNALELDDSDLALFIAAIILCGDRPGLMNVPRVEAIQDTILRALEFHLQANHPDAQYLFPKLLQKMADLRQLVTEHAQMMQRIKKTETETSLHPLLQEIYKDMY
Procedure, shortened: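 Screen format: qHTS, antagonist mode. HEK293H PPARd-bla cells received compound and 300 nM L165041 (final), 17 h, 37 C. Beta-lactamase detected via FRET substrate fluorescence, 2 h, room temperature.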

[4] = qHTS assay to identify small molecule agonists of the farnesoid-X-receptor (FXR) signaling pathway - cell viability counter screen (AID 743218); further: nearly all actives have a fitted effect of over 45% in size
Procedure, shortened: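 Same-well cytotoxicity check on FXR-UAS-bla HEK 293T cells: 5 h attachment, 16 h compound at 37 C, CellTiter-Glo luminescence read at room temperature after 30 min.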

[5] = qHTS assay to identify small molecule antagonists of the farnesoid-X-receptor (FXR) signaling pathway - cell viability counter screen (AID 743221; active means well fitted cell-killing curve with a large enough effect in the repeat runs, not every such curve was filed as active; further: nearly all actives have a fitted effect of over 50% in size)
Procedure, shortened: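 HEK 293T FXR-bla cells, 5 h pre-incubation; compound + CDCA 50 uM final, 16 h, 37 C; beta-lactamase FRET read first, then CellTiter-Glo luminescence, 30 min RT.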

[6] = target: Vitamin D3 receptor (Homo sapiens) (UniProt P11473); experiment: qHTS assay to identify small molecule agonists of the vitamin D receptor (VDR) signaling pathway (AID 743222; calls by dose curve)
Sequence of Vitamin D3 receptor (Homo sapiens) (P11473 whole entry, looked up): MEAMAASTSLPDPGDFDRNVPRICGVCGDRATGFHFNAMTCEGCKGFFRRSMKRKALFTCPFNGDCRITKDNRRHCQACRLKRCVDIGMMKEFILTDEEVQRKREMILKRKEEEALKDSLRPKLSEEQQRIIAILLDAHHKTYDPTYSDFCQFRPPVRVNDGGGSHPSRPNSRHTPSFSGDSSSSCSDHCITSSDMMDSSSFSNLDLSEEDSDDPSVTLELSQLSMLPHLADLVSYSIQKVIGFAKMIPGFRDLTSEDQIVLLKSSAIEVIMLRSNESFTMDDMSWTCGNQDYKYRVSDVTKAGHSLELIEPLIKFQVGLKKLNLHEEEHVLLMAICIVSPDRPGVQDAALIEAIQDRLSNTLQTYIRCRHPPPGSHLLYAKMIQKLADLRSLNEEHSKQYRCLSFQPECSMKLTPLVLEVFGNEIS
Procedure, shortened: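 Using LiveBLAzer B/G FRET detection, agonism was scored in VDR-bla cells exposed overnight (16 h, 37C) to DMSO-dissolved compounds; substrate incubation was 2 h at room temperature.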

[7] = qHTS assay to identify small molecule agonists of the vitamin D receptor (VDR) signaling pathway - cell viability counter screen (AID 743224); further: series mostly up to about 63 µM; nearly all actives have a fitted effect of over 50% in size
Procedure, shortened: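 Counter screen for cytotoxicity: VDR-bla cells at 2,000 cells/well, 16 h compound exposure, then CellTiter-Glo luminescence after the beta-lactamase measurement.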

[8] = qHTS assay to identify small molecule antagonists of the vitamin D receptor (VDR) signaling pathway - cell viability counter screen (AID 743225); further: nearly all actives have a fitted effect of over 50% in size
Procedure, shortened: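 Viability counter screen run in the same wells as the beta-lactamase reporter assay: HEK 293T VDR-UAS-bla cells, 16 h compound exposure at 37C with 3 nM (final) 1-alpha,25-dihydroxyvitamin D3. CellTiter-Glo luminescence, 30 min, room temperature.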

[9] = qHTS assay to identify small molecule agonists of the NFkB signaling pathway (AID 1159509; active means well fitted curve in the direction sought with a large enough effect in the signal ratio in the repeat runs, not every such curve was filed as active; the % refers to the signal ratio; further: series mostly up to about 61 µM)
Procedure, shortened: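 Beta-lactamase reporter assay run in quantitative high-throughput format on an NF-kB-responsive ME-180 line, with 5 hr compound treatment and a FRET-based blue/green fluorescence readout.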

[10] = qHTS assay to identify small molecule agonists of the NFkB signaling pathway - cell viability counter screen (AID 1159515; calls by dose curve; further: series mostly up to about 61 µM; nearly all actives have a fitted effect of over 55% in size)
Procedure, shortened: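 Counter screen run alongside the NFkB-bla agonist assay: ME-180 reporter cells exposed to compounds for 5 hr, then lysed with CellTiter-Glo in the same wells. Luminescence, read after 30 min, reflects viable cells.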

[11] = qHTS assay to identify small molecule agonists of the endoplasmic reticulum stress response signaling pathway (AID 1159516; active means well fitted activation curve with a large enough effect in the signal ratio in the repeat runs, not every such curve was filed as active; the % refers to the signal ratio)
Procedure, shortened: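 For this screen, HeLa cells stably carrying beta-lactamase under the ER stress response element received test compounds, positive controls or DMSO for 5 hr at 37 C; B/G FRET substrate was then added and dual-wavelength emission recorded.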

[12] = qHTS assay to identify small molecule agonists of the endoplasmic reticulum stress response signaling pathway - cell viability counter screen (AID 1159517; calls by dose curve)
Procedure, shortened: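 Cytotoxicity of test compounds toward ESRE-bla HeLa cells was assessed after 5 hr exposure. The luminescent CellTiter-Glo signal was measured 30 min after reagent addition.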

[13] = qHTS assay to identify small molecule antagonists of the retinoid-related orphan receptor gamma (ROR-gamma) signaling pathway - cell viability counter screen (AID 1159520); further: nearly all actives have a fitted effect of over 50% in size
Procedure, shortened: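 Tet-on ROR gamma CHO cells (1,000/well) were plated 4 hr, given compounds in DMSO for 2 hr at 37 C, then induced with 1 uM final doxycycline for 16 hr. Viability was read as ATP by CellTiter-Glo luminescence after 30 min.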

[14] = target: Nuclear receptor ROR-gamma (Homo sapiens) (UniProt P51449); experiment: qHTS assay to identify small molecule antagonists of the retinoid-related orphan receptor gamma (ROR-gamma) signaling pathway (AID 1159521)
Procedure, shortened: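 Luminescence readout (ONE-Glo, 30 min RT) after 16 h doxycycline induction; loss of signal scored as antagonism. CHO cells with TET-inducible RORγ and RORE-LUC reporter; compounds added 2 h before 1 uM final doxycycline.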

[15] = qHTS assay to identify small molecule agonists of the AP-1 signaling pathway (AID 1159526; calls by dose curve)
[16] = target: Peroxisome proliferator-activated receptor delta (Homo sapiens) (UniProt Q03181); experiment: qHTS assay to identify small molecule agonists of the peroxisome proliferator-activated receptor delta (PPARd) signaling pathway (AID 743212; calls by dose curve)
Procedure, shortened: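 Beta-lactamase reporter read by fluorescence (LiveBLAzer B/G FRET, 2 h, room temperature). Test agents, in DMSO, incubated at 37 C with PPARd-bla HEK293H cells.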

[17] = target: Bile acid receptor (Homo sapiens) (UniProt Q96RI1); experiment: qHTS assay to identify small molecule antagonists of the farnesoid-X-receptor (FXR) signaling pathway (AID 743217; active means well fitted inhibition curve with a large enough effect in the signal ratio in the repeat runs, not every such curve was filed as active; the % refers to the signal ratio)
Sequence of Bile acid receptor (Homo sapiens) (Q96RI1 whole entry, looked up): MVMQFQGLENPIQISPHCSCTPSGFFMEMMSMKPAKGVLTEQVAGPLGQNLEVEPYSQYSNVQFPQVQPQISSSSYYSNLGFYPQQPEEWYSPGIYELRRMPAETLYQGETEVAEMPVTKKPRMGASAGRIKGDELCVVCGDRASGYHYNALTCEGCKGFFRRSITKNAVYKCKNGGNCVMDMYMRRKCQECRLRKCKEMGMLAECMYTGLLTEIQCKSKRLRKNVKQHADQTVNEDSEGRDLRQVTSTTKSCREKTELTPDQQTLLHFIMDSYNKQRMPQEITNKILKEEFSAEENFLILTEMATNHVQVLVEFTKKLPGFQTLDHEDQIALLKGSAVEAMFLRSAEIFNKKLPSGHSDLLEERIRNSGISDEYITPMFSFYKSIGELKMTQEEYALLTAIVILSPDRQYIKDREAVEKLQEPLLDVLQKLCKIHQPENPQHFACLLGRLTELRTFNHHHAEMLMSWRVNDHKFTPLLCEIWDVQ
Procedure, shortened: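 Quantitative HTS, beta-lactamase reporter format: FXR-UAS-bla HEK 293T cells co-treated 16 h at 37 °C with compounds and 50 uM final chenodeoxycholic acid, then read by B/G FRET fluorescence.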

[18] = target: Bile acid receptor (Homo sapiens) (UniProt Q96RI1); experiment: qHTS assay to identify small molecule agonists of the farnesoid-X-receptor (FXR) signaling pathway (AID 743220; active means well fitted activation curve with a large enough effect in the signal ratio in the repeat runs, not every such curve was filed as active; the % refers to the signal ratio)
Procedure, shortened: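 FXR-UAS-bla HEK 293T cells carrying a UAS-driven beta-lactamase reporter were plated for 5 h at 37C/5% CO2, then exposed to DMSO-dissolved Tox21 10K compounds for 16 h at 37C. A LiveBLAzer B/G FRET substrate was loaded for 2 h at room temperature before fluorescence reading.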

[19] = target: Vitamin D3 receptor (Homo sapiens) (UniProt P11473); experiment: qHTS assay to identify small molecule antagonists of the vitamin D receptor (VDR) signaling pathway (AID 743223; active means well fitted inhibition curve with a large enough effect in the signal ratio in the repeat runs, not every such curve was filed as active; the % refers to the signal ratio)
Procedure, shortened: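 Beta-lactamase reporter read-out: FRET substrate fluorescence after 2 h at room temperature, following 16 h exposure of VDR-bla cells to test compound plus 3 nM (final) 1alpha,25-dihydroxyvitamin D3 agonist at 37C.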

[20] = qHTS assay to identify small molecule agonists of the AP-1 signaling pathway - cell viability counter screen (AID 1159525; calls by dose curve; further: nearly all actives have a fitted effect of over 55% in size)
Procedure, shortened: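 Each titration point was normalised to DMSO and tetra n-octyl ammonium bromide controls. The read was Cell Titer Glo luminescence after 30 min at RT, following 5 h compound exposure of ME-180 AP-1-bla cells at 37 °C.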

Measured: Potency

CC(C)(c1ccc(Oc2ccc3c(c2)C(=O)OC3=O)cc1)c1ccc(Oc2ccc3c(c2)C(=O)OC3=O)cc1
not listed: [16] | [17] | [18] | [19] | [20]
inactive: all other assays above

Cc1cccc(Nc2ccncc2S(=O)(=O)NC(=O)NC(C)C)c1
not listed: [1] | [4] | [20]
inactive: all other assays above

C[Si]1(C)N[Si](C)(C)N[Si](C)(C)N1
not listed: [1] | [3] | [6] | [16] | [17] | [18] | [19]
inactive: all other assays above

Nc1ccc(C(=O)OCC(O)CO)cc1 (stereo not given)
not listed: [1] | [3] | [8] | [16] | [17] | [18] | [20]
inactive: all other assays above

COCCOCCOCCOC
not listed: [3] | [14] | [16]
inactive: all other assays above

O=P(O)(O)OCC(O)CO (stereo not given)
not listed: [3] | [6] | [14] | [19]
inactive: all other assays above

CCOC(=O)CC(CC(=O)OCC)(OC(C)=O)C(=O)OCC
not listed: [1] | [3] | [13] | [16] | [18]
inactive: all other assays above

Cc1cc(C)cc([N+](=O)[O-])c1
not listed: [2] | [13]
inactive: all other assays above

CCCCOC(=O)[C@@H](C)Oc1ccc(Oc2ccc(C(F)(F)F)cn2)cc1
not listed: [1] | [6] | [14]
inactive: all other assays above

CCCCCC(=O)OCC
not listed: [1] | [3] | [5] | [14] | [16] | [17]
inactive: all other assays above

C=C[Si](C)(C)O[Si](C)(C)C=C
not listed: [1] | [3] | [14] | [16] | [17] | [18]
inactive: all other assays above

NC(=O)NNC(N)=O
not listed: [1] | [6] | [7] | [13] | [19]
inactive: all other assays above

COc1cc2c3cc1Oc1cc(ccc1O)C[C@@H]1c4c(cc(OC)c(O)c4Oc4ccc(cc4)C[C@@H]3N(C)CC2)CC[N+]1(C)C
not listed: [1] | [4] | [14] | [17]
inactive: all other assays above
